A number with no mark means an inactive call. The call rests on the fitted dose curve; in most records, active means well fitted curve in the direction sought with a large enough effect; inconclusive means small, poorly fitted or top-dose-only effect, or another doubt; inactive means no such curve, though single readings can be large; an effect the other way counts as inactive or inconclusive. Results filed as inconclusive are left out.

Alpha-galactosidase (Coffea arabica), sequence (Q42656 whole entry, looked up): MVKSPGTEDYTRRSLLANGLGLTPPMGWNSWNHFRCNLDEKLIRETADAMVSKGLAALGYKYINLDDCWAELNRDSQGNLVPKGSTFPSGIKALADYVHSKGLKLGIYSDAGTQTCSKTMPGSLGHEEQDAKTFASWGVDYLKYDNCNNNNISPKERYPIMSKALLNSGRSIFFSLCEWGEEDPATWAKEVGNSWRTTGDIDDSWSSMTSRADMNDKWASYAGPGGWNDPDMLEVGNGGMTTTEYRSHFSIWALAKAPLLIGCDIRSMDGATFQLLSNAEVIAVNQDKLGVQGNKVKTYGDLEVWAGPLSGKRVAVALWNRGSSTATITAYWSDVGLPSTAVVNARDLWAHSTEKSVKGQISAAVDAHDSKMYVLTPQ

The target of the first test is Cytochrome P450 3A4 (Homo sapiens) (UniProt P08684). As to the kind of experiment: qHTS Assay for Inhibitors and Substrates of Cytochrome P450 3A4 (AID 884). Further: on the % scale 0 is the no-effect control and ±100 the full control effect; nearly all actives have a fitted effect of over 50% in size. The conditions noted are these: recombinant CYP3A4, Luciferin-PPXE luminescence; series mostly up to 57.1 µM; activity change, negative = inhibition: at the top concentration. A digest of the protocol: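 20 nM human CYP3A4 with 25 uM Luciferin-PPXE (at KM) in 200 mM KPO4, preincubated 10 min with compound; NADPH regeneration started a 60 min RT reaction. Luciferin detected by luminescence, normalized to 57 uM ketoconazole as full inhibition.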
Cytochrome P450 3A4 (Homo sapiens), sequence (P08684 whole entry, looked up): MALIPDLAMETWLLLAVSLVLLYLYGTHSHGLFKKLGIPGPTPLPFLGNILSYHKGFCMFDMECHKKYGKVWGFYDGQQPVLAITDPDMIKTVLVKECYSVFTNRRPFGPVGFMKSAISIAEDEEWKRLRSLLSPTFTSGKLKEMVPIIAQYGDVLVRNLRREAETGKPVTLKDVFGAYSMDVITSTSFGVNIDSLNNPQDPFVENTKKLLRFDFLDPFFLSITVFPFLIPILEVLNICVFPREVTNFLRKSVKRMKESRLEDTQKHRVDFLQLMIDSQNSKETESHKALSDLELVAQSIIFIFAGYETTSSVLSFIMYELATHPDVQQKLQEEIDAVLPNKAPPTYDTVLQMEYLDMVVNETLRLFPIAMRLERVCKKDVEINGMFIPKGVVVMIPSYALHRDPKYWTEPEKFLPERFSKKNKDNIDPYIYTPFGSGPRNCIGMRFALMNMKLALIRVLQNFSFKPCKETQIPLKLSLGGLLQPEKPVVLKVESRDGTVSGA
A general note: Quantitative high-throughput screening tests each substance at several concentrations.
For `O=C(NC(=O)c1c(F)cccc1F)Nc1ccc(Cl)cc1`, the “activity change, negative = inhibition” value was -8.63%. Regarding `C/C=C1/C[C@@H](C)[C@](O)(CO)C(=O)OCC2=CCN3CC[C@@H](OC1=O)C23` (stereo partly specified), the “activity change, negative = inhibition” value was -22.4%. Still for that read-out and setting: next, `CC1(C)S[C@H]2[C@@H](N)C(=O)N2[C@H]1C(=O)O`: 4.03%; `CC1=CC(=O)c2c(O)cccc2C1=O`: -54.1%.

In a further test the target is Alpha-galactosidase (Coffea arabica) (UniProt Q42656). As to the kind of experiment: Counterscreen for Glucocerebrosidase Inhibitors: qHTS Assay for Coffee Bean alpha-Galactosidase at pH 4.5 (AID 957).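 Further: plate controls were enzyme alone for no effect and no enzyme for full effect.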 The conditions noted are these: purified coffee bean alpha-galactosidase, fluorogenic substrate; series mostly up to 76.9 µM; activity change, negative = inhibition: at the top concentration. The method, boiled down:
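Coffee bean enzyme (2 nM) with 80 uM 4-methylumbelliferyl alpha-D-galactopyranoside in 50 mM citric acid, 0.005% Tween-20, pH 4.5, 20 min at room temperature; compounds 0.7 nM–77 uM. Stopped at pH 10, fluorescence 365/440 nm; AC50 from Hill fits.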
In general terms: Counterscreens check selectivity or assay interference.
For `CC(C)(C)c1cc(/C=C(\C#N)C(N)=S)cc(C(C)(C)C)c1O`, the “activity change, negative = inhibition” value was -5.78%. For `COc1ccccc1N1CCN(CCCCNS(=O)(=O)c2cccc3c(N(C)C)cccc23)CC1`, the “activity change, negative = inhibition” value is -6.9%. On to `COC1=C(OC)C(=O)c2ccccc2C1=O`, for which the “activity change, negative = inhibition” value was -1.21%. As to `NC(N)=NC(=O)c1nc(Cl)c(N2CCCCCC2)nc1N`, the “activity change, negative = inhibition” value is -3.24%. Same read-out and setting: the result for `c1cnc2c(c1)ccc1cccnc12` reads -0.46%.

The next test has the same target. As to the kind of experiment: Counterscreen for Glucocerebrosidase Inhibitors: qHTS Assay for Coffee Bean alpha-Galactosidase at pH 5.9 (AID 998).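 Further: plate controls were uninhibited enzyme for no effect and no-enzyme basal signal for full effect.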 As to conditions: coffee bean alpha-galactosidase enzyme assay; series mostly up to 76.9 µM; activity, negative = inhibition: at the top concentration. A digest of the protocol: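 Green coffee bean enzyme (2 nM) with 4-methylumbelliferyl alpha-D-galactopyranoside (80 uM) in 50 mM citric acid, 0.005% Tween-20, pH 5.9, 20 min at room temperature; compounds 0.7 nM–77 uM. Stopped at pH 10, fluorescence Ex365/Em440; Hill-fit AC50.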
Consider `CC(C)(C)c1cc(/C=C(\C#N)C(N)=S)cc(C(C)(C)C)c1O`, for which the “activity, negative = inhibition” value is -6.71%. Turning to `CCCCCCCC/C=C\CCCCCCCC(=O)NCCc1ccc(O)c(O)c1`, the “activity, negative = inhibition” value is -9.11%. With `COc1ccccc1N1CCN(CCCCNS(=O)(=O)c2cccc3c(N(C)C)cccc23)CC1`, the “activity, negative = inhibition” value is -7.55%. Turning to `CCN(c1nc(N)c(C(=O)N=C(N)N)nc1Cl)C(C)C`, the “activity, negative = inhibition” value was -2.26%. In the case of `COC1=C(OC)C(=O)c2ccccc2C1=O`, the “activity, negative = inhibition” value is -3.07%.

`NC(N)=NC(=O)c1nc(Cl)c(N2CCCCCC2)nc1N`: the “activity, negative = inhibition” value is 1.67%. `c1cnc2c(c1)ccc1cccnc12`: the “activity, negative = inhibition” value is -3.68%.

Test system in the next test: not listed separately
As to the kind of experiment: Inducers of the Endoplasmic Reticulum Stress Response (ERSR) in human glioma: Validation (AID 504836). Further: 0% is about no effect. As to conditions: human glioma cells, ER stress response reporter; series mostly up to 38.3 µM; activation: at the top concentration. The method, boiled down: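 Stably transfected U87-MG glioma cells carrying a GRP78-based luciferase sensor; 16 h compound incubation. Luminescence end-point read 10 min after Bright-Glo addition at room temperature.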
On to `CC(C)(C)c1cc(/C=C(\C#N)C(N)=S)cc(C(C)(C)C)c1O`, for which the “activation” value is -7.65%. Regarding `CCCCCCCC/C=C\CCCCCCCC(=O)NCCc1ccc(O)c(O)c1`, the “activation” value was -0.962%. As for `Cc1cc(NC2CCCCC2)nc(-n2nc(C)cc2C)n1`, the “activation” value is -3.1%. Same read-out and setting: the result for `COc1ccccc1N1CCN(CCCCNS(=O)(=O)c2cccc3c(N(C)C)cccc23)CC1` reads 4.66%; that for `Cc1cc2c(cc1Cl)N(C(=O)Nc1ccc(Oc3cccnc3C)nc1)CC2`, -1.57%; that for `O=[N+]([O-])c1ccc2c(c1)S(=O)(=O)C=C2`, -11.5%. `O=C1c2ccccc2C(=O)c2c(NCCc3ccc(O)cc3)ccc(NCCc3ccc(O)cc3)c21`: the “activation” value was -9.57%. With `CCN(c1nc(N)c(C(=O)N=C(N)N)nc1Cl)C(C)C`, the “activation” value is -1.85%. In the case of `COC1=C(OC)C(=O)c2ccccc2C1=O`, the “activation” value was -3.47%. For the compound `Oc1ccc(/C=C/c2ccc(/C=C/c3ccc(O)cc3)c(Br)c2)cc1`, the “activation” value is 1.07%.

For the compound `C=CCc1cccc(C=NNC(=O)CN2CCN(Cc3ccccc3)CC2)c1O`, the “activation” value is -1.84%. Same read-out and setting: next, `NS(=O)(=O)C#Cc1ccccc1`: -11.6%; `NC(N)=NC(=O)c1nc(Cl)c(N2CCCCCC2)nc1N`: 0.786%. For `c1cnc2c(c1)ccc1cccnc12`, the “activation” value is -3.16%. As for `O=C(CCCCCN1CCN(c2ccccc2-c2ccccc2)CC1)NC1CCCc2ccccc21` (stereo unspecified), the “activation” value was -1.23%.

The record behind these values is PubChem BioAssay (NCATS).
